Screens (PubChem BioAssay)
This is a sample that favours compounds with a hit; in the whole collection about 18% have one here.
IL1B secr inh: blocks inflammasome-driven IL-1 beta release | activity change, % at 57.5 µM | AID 743279 | THP-1 LPS/ATP IL-1B secretion, AlphaLISA, 16 h; active compounds read low | actives 4.7% (n = 360,000); in the data active = activity change below about -50%; inconclusive = mostly about -30% to -49%
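THP-1 cells pretreated 1 hr with compounds (up to 57.5 uM final), then stimulated with LPS (250 ng/mL final) plus ATP (1.25 mM final); secreted IL-1B measured by AlphaLISA after 16 hr, decreased signal indicating inhibition.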
CtBP-E1A inh: inhibitors of CtBP/E1A interaction | AlphaScreen GST-E1A/His-CtBP binding, 1536-well; active compounds read low | activity change, % (test concentration not listed) | actives 0.49% (n = 340,000) | AID 651724; in the data active = activity change below about -65%; inconclusive = mostly about -30% to -63%
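GST-E1A and His-tagged CtBP (125 nM each as 5X stock) were preincubated with pin-transferred compound for 2 h at 37 °C in the dark, then glutathione donor and nickel acceptor beads were added for 1 h before AlphaScreen reading.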
Six1-Eya2 inh: Six1/Eya2 interaction inhibition; Q15475+O00167; AlphaScreen GST-Six1/His-Eya2 binding, biochemical; active compounds read low; activity change, % (test concentration not listed); actives 0.56% (n = 360,000); in the data active = activity change below about -65%; inconclusive = mostly about -30% to -63%
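Homogeneous AlphaScreen proximity assay pairing GST-Six1 with His-tagged Eya2 (added as 5X mix: 250 nM and 500 nM) in 50 mM Tris pH 8.0, 300 mM NaCl, 1 mM TCEP. Glutathione donor and nickel acceptor beads; 1 h, 37 °C, dark.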
TDP1 cell CPT: DT40-hTDP1 cell growth loss with CPT; AID 686979; Potency, µM (top dose mostly 46.2 µM), without a hit: top-dose activity change, negative = growth inhibition, most hits filed as inhibitors; chicken DT40 Tdp1-/-;hTDP1 cells + 20 nM CPT, ATP luminescence, 48 h; actives 12% (n = 420,000); note: potency is the fitted concentration of half-maximal effect; nearly all actives have a fitted effect of over 55% in size
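Chicken DT40 Tdp1-/- cells stably complemented with human TDP1 were seeded at 400 cells/well in medium containing 20 nM camptothecin, exposed to pin-transferred compounds, and grown at 37 °C for at least 48 hr. Viability was read as ATP luminescence.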
TDP1 block: inhibitors of human tyrosyl-DNA phosphodiesterase TDP1 | Q9NUW8 | recombinant TDP1, AlphaScreen DNA substrate cleavage | Potency, µM (doses to about 130 µM), without a hit: top-dose activity change, negative = inhibition, usual class: inhibitors | actives 0.28% (n = 350,000); note: potency is the fitted concentration of half-maximal effect; nearly all actives have a fitted effect of over 40% in size
Target sequence (Q9NUW8 whole entry, looked up): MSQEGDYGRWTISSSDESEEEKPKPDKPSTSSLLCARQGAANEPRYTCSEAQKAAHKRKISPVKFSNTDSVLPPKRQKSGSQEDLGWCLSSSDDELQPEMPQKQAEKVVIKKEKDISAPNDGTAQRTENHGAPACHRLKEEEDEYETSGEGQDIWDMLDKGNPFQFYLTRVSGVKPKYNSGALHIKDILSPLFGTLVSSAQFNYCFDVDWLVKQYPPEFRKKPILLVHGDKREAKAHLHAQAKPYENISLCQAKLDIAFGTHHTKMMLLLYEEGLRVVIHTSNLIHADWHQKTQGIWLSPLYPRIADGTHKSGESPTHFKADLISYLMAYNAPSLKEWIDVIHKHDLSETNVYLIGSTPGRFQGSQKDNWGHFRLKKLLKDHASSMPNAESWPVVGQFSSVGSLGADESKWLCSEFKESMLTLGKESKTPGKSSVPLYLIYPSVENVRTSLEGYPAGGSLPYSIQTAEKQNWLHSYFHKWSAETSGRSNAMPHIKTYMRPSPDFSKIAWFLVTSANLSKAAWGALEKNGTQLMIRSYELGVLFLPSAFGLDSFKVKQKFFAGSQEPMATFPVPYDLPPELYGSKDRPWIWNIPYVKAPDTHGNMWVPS
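Steps: enzyme plus compound, 15 min RT; add biotin/phosphotyrosine-FITC oligonucleotide (15 nM final), react 5 min; add donor/acceptor beads (10 ug/ml final), 10 min; read AlphaScreen. Tdp1 at 1 nM final.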
TDP1 cell noCPT: qHTS for Inhibitors of human tyrosyl-DNA phosphodiesterase 1 (TDP1): qHTS in cells in absence of CPT. DT40 Tdp1-/- hTDP1 cells, no CPT, ATP luminescence, 48 h. Potency, µM (series often up to 46.2 µM), without a hit: top-dose activity change, negative = growth inhibition, usual class: inhibitors. actives 15% (n = 420,000). AID 686978, 2013; note: potency is the fitted concentration of half-maximal effect; nearly all actives have a fitted effect of over 55% in size
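Cells were dispensed at 400 per well, compounds added by pin tool, plates incubated ≥48 hr at 37 °C, then CellTiter-Glo added for 30 min at room temperature before luminescence reading. Line: DT40 Tdp1-/- complemented with hTDP1; camptothecin omitted.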
An asterisk follows results filed as active; u = inconclusive; x = no result given; [ ] = another dose, or the depositor's remark. Unless noted, calls come from the whole dose curve; as a rule, active = well fitted curve in the direction sought with a large enough effect; inconclusive = small, poorly fitted or top-dose-only effect, or another doubt; inactive = no such curve, though single readings can be large; an effect the other way counts as inactive or inconclusive. % is set by controls: 0 for no effect and ±100 for the full control effect.

SMILES	IL1B secr inh	CtBP-E1A inh	Six1-Eya2 inh	TDP1 cell CPT	TDP1 block	TDP1 cell noCPT
Cc1cc(C)c2cc(C#N)c(N3CCCN(C(=O)c4cnccn4)CC3)nc2c1	-2.6	8.7	5.1	-7.8%	x	18.4µM*
CCCCn1cnc2c(SCc3ccc(Br)cc3)nc(N)nc21	-83.9*	3.3	-2.0	u	x	u
Nc1nc(SCC(=O)NCCOCCO)nc2sc3c(c12)CCCC3	5.1	-1.5	-10.7	0.8%	3.7%	-13.4%
CCN(CC(=O)Nc1ccccc1OC)C(=O)COc1ccc(C#N)cc1	0.0	-11.0	4.1	1.9%	x	2.7%
C=CCOC(=O)C(C(C)=O)C(NC(=O)OC)c1cccc(C)c1 (stereo not given)	x	x	x	x	1.6%[21 µM]	x
CSc1ccc(CCNC(=O)c2cc(-c3ccccc3)c(N3CCOCC3)s2)cc1	-11.8	-5.5	-11.2	u	5.9%	16.4µM*
O=C(NCc1ccco1)c1ccccc1-c1nc(-c2ccccc2)no1	-5.3	-8.3	-3.4	u	6.0%	-28.9%
O=C(Nc1ccc(NC(=O)C2CC2)cn1)c1ccccc1	-2.0	-4.1	-14.3	-4.9%	2.0%	-16.6%
COc1cc2ccccc2cc1C(=O)N1CCCC1	-10.2	4.8	3.0	-0.6%	5.1%	0.3%
CCN(CC)S(=O)(=O)c1cccc(C(=O)N/N=C/c2ccc([N+](=O)[O-])o2)c1	-89.5*	-1.8	-7.2	20.6µM*	-2.7%	u
Cc1nccn1CC(=O)N/N=C/c1ccccc1O	119.9	-95.6*	-80.6*	u	u	20.6µM*
CCn1nc(NS(=O)(=O)c2ccc([N+](=O)[O-])cc2)c2cc3cc(C)ccc3nc21	44.8	-13.4	-13.2	-22.0%	11.4%	-11.7%
COc1ccccc1-c1cc(C(=O)N2CCc3ccccc3C2)c2ccccc2n1	x	x	x	x	0.0%	x
COc1cccc(N2CC(O)=C(c3nc4ccccc4c(=O)[nH]3)C2=N)c1	3.6	0.5	-16.9	1.46µM*	11.6%	1.16µM*
COc1ccc(N=C2C(=O)N3c4c(cccc42)C(C)=CC3(C)C)cc1	46.0	-20.8	-22.4	5.17µM*	10.5%	2.59µM*
COc1ccc(C2CC(c3ccccc3O)=NN2C(=O)c2ccccc2)cc1OC (stereo not given)	-14.6	x	-11.7	u	x	-26.6%
CCOc1ccccc1NC(=O)c1cccc(NC(=O)c2ccco2)c1	5.4	-10.9	-10.3	1.46µM*	8.2%	1.64µM*
Cc1cccc(N2CCN(C(=O)c3oc4ccc(Br)cc4c3C)CC2)c1C	18.6	x	-4.0	u	-0.2%	u
O=C(O)c1ccccc1Nc1ccnc(C(F)(F)F)c1	30.4	4.4	13.7	u	x	u
COc1cc(/C=C2\SC(=O)N(Cc3ccc(F)cc3)C2=O)cc([N+](=O)[O-])c1O	43.9	-1.1	-3.1	u	4.7%	u
CCCn1c(N)c(C(=O)CSc2nnc(Cc3ccccc3)o2)c(=O)n(C)c1=O	79.5	-3.6	-3.4	u	2.4%	23.1µM*
Cc1cccn2c(=O)c(/C=N/O)c(N3CCOCC3)nc12	19.4	0.0	5.6	9.7%	6.1%	-28.6%
Clc1ccc(C2Nc3cccc4cccc(c34)N2)cc1Cl	9.2	x	-5.3	u	x	u
CN(C(=O)COC(=O)c1ccc(Cl)c(N)c1)c1ccccc1	-12.4	3.6	11.4	11.6%	-2.6%	-34.2%
Cc1ccc(S(=O)(=O)N2CCC(=O)N(C(COCc3ccc(C(F)(F)F)cc3)Cc3ccccc3)CC2)cc1 (stereo not given)	-16.6	4.0	0.6	9.2µM*	3.9%	18.4µM*
SMILES	IL1B secr inh	CtBP-E1A inh	Six1-Eya2 inh	TDP1 cell CPT	TDP1 block	TDP1 cell noCPT
CCOC(=O)N1CCN(c2c(N3CCN(c4cccc(C(F)(F)F)c4)CC3)c(=O)c2=O)CC1	-28.0	3.9	2.7	-24.0%	0.0%	-25.0%
CCN(CC)CCCNC(=O)c1cc(-c2ccccc2)c(N2CCCCC2)s1	-9.5	-2.1	-0.4	u	x	14.6µM*
CCC(C)NS(=O)(=O)c1ccc(S(=O)(=O)N(CCc2ccc(OC)c(OC)c2)Cc2cccs2)cc1 (stereo not given)	-14.5	-2.5	-5.4	10.3µM*	0.0%	7.31µM*
S=C(NCc1ccco1)Nc1ccc(Br)cc1Cl	-82.9*	20.6	-3.8	-0.9%	5.5%	-0.4%
CC/C(=N\NC(=S)Nc1ccc(OC)cc1)c1ccc(OC(F)F)cc1	17.5	-22.2	-23.1	2.91µM*	2.6%	5.8µM*
Cc1cccc(Nc2ncnc3onc(-c4cccc(Cl)c4)c23)c1C	17.4	3.5	7.5	20.6µM*	x	18.4µM*
CC1CN(S(=O)(=O)c2ccc(C(=O)Nc3ccccc3F)cc2)CC(C)O1 (stereo not given)	-10.7	-24.5	0.0	-15.0%	0.2%	4.4%
Cn1c(=O)c2c(nc(CN3CCCCC3)n2Cc2c(F)cccc2Cl)n(C)c1=O	12.4	8.8	9.9	u	x	23.1µM*
O=C(CCS(=O)(=O)c1ccc(Cl)cc1)N1CCN(S(=O)(=O)c2cccs2)CC1	19.4	2.6	-0.1	-27.6%	5.2%	-25.0%
CC1(C(=O)NS(=O)(=O)c2cccs2)CCN1C(=O)c1ccccc1 (stereo not given)	12.3	0.0	0.5	15.2%	x	15.3%
CCOC(=O)N1CCN(C(=O)C[C@@H]2C[C@@]3(C(=O)OC)CCCCC=C3N(Cc3ccc(Cl)cc3Cl)C2=O)CC1	x	-5.4	-4.9	20.6µM*	x	11.6µM*
CC1=CC(C)(C)NC(=S)N1c1ccc(C)c(C)c1	-0.7	-12.4	-3.1	u	2.5%	u
O=C1NN=C(c2ccccc2)CC1c1ccc(Cl)cc1Cl (stereo not given)	u	-23.2	14.0	u	5.0%	u
COc1ccc(N(CC(=O)Nc2ccc(Cl)cc2)S(=O)(=O)c2c(C)n[nH]c2C)cc1	9.2	12.2	1.0	u	1.5%	1.5%
CC(=O)N1N=C(c2ccc(Br)cc2)CC1c1cccc([N+](=O)[O-])c1 (stereo not given)	-10.7	-10.1	-9.6	u	x	u
O=C(C[C@@H]1C/C=C\CCC(=O)OC[C@@H]2CCCN2C1=O)N[C@@H](CO)Cc1ccccc1	5.5	-5.7	3.6	-9.8%	0.4%	10.6%
O=C(NCC(c1cccs1)N1CCOCC1)c1cn(-c2ccccc2)nc1-c1ccc(Cl)cc1 (stereo not given)	u	10.7	6.4	u	x	u
CCN(CC)S(=O)(=O)c1ccc(N2CCc3cc(OC)c(OC)cc3C2)nc1	-90.8*	-9.8	-7.2	18.4µM*	0.7%	u
COC(=O)C(C)(C(=O)OC)c1ccc(C(F)(F)F)cc1[N+](=O)[O-]	50.8	-1.6	4.6	15.2%	2.7%	4.2%
